The values that follow come from PubChem BioAssay (NCATS).

For part of these data: Results with a measured potency or affinity are listed apart. The source made the active and inactive calls. No rule for the calls is given here.
For efficacy in this document: 0% is about no effect.

The conditions of one assay: Ebola virus entry assay, green fluorescence channel.
Take `CN1[C@@H]2CC(OC(=O)[C@H](CO)c3ccccc3)C[C@H]1[C@@H]1O[C@@H]12` (stereo partly drawn): the efficacy is -18.3% (inactive).

Consider `Nc1c[n+](N2CCOCC2)no1`, for which the efficacy was -8.8% (inactive).

As for `O=C(O)c1ccccc1OP(=O)(O)O`, the efficacy was 11.4% (inactive).

Turning to `Cc1nc2c([nH]1)c(=O)n(C)c(=O)n2Cc1ccco1`, the efficacy is 40.2% (inactive).

`CCOC(=O)c1ccc(N)cc1`: the efficacy was 26.1% (inactive).

For the molecule `Cc1cccc(C)c1NC(=O)CN(CC(=O)O)CC(=O)O`, the efficacy was -22.8% (inactive).

For the molecule `CC(=O)O[C@@H]1CC2C3CCc4cc(OC(=O)c5ccccc5)ccc4C3CCC2(C)[C@H]1OC(C)=O` (stereo partly drawn), the efficacy is 11.6% (inactive).

For `CN(C)C(=O)COC(=O)Cc1ccc(OC(=O)c2ccc(N=C(N)N)cc2)cc1`, the efficacy is -14.4% (inactive).

Take `CN[C@@H]1[C@@H](O)[C@@H](O[C@@H]2[C@H](O)[C@H](O[C@H]3OC(CN)=CC[C@H]3N)[C@@H](N)C[C@H]2N)OCC1(C)O` (stereo partly drawn): the efficacy is -7.04% (inactive).

In the case of `Cc1cc(OI)c(C(C)C)cc1-c1cc(C(C)C)c(OI)cc1C`, the efficacy is 13.6% (inactive).

In the case of `COc1cccc(OC)c1C(=O)N[C@@H]1C(=O)N2[C@@H]1SC(C)(C)[C@@H]2C(=O)O`, the efficacy was 19.6% (inactive).

Take `O=C(O)CCCCC1CCSS1` (stereo not drawn): the efficacy was -16.3% (inactive).

Regarding `CC(=O)c1ccc(S(=O)(=O)NC(=O)NC2CCCCC2)cc1`, the efficacy is -18.3% (inactive).

`NS(=O)(=O)c1ccc(NC(=O)CCC(=O)O)cc1`: the efficacy is 9.25% (inactive).

Turning to `Cc1cc(C(C#N)c2ccc(Cl)cc2)c(Cl)cc1NC(=O)c1cc(I)cc(I)c1O` (stereo not drawn), the efficacy is -32.3% (inactive).

On to `COc1ccc(C2C(=O)c3ccccc3C2=O)cc1`, for which the efficacy is -26.8% (inactive).

With `COC(=O)c1ccc(NC(C)=O)cc1OC`, the efficacy is 15.6% (inactive).

In the case of `O=C(C1CCCCC1)N1CC(=O)N2CCCc3ccccc3C2C1` (stereo not drawn), the efficacy was 76.1% (inactive).

Turning to `CCN1CCC[C@H]1CNC(=O)c1c(O)c(Cl)cc(Cl)c1OC`, the efficacy was -17.7% (inactive).

In the case of `COc1ccc(C(=O)NCc2ccc(OCCN(C)C)cc2)cc1OC`, the efficacy is -7.96% (inactive).

As to `CC(=O)OC[C@H]1O[C@@H](OC(C)=O)[C@H](OC(C)=O)[C@@H]1OC(C)=O`, the efficacy was 18.7% (inactive).

`CCOC(=O)c1ccc(O)cc1`: the efficacy was -24.8% (inactive).

For the molecule `Cn1c(=O)c2c(ncn2CCO)n(C)c1=O`, the efficacy is -37.9% (inactive).

Consider `O=C(O)Cc1ccc(-c2ccccc2)cc1`, for which the efficacy was 14.2% (inactive).

For the molecule `COc1cc(C)nc(-n2nc(C)cc2OC)n1`, the efficacy was -14.1% (inactive).

Turning to `CC(=O)N[C@@H](CCC(=O)O)C(=O)O`, the efficacy is -13.7% (inactive).

In the case of `Nc1ccc(S(N)(=O)=O)cc1`, the efficacy is -20.5% (inactive).

`C[C@]12C=CC(=O)C=C1[C@@H](F)C[C@@H]1[C@@H]2[C@@H](O)C[C@@]2(C)[C@H]1CC[C@]2(O)C(=O)CO`: the efficacy is 13.6% (inactive).

Consider `CC(=O)Oc1ccc(C)cc1`, for which the efficacy is 12.2% (inactive).

For the molecule `C=CCC1(C(C)CC)C(=O)NC(=O)NC1=O` (stereo not drawn), the efficacy was 14.7% (inactive).

In the case of `CC(=O)OCC[N+](C)(C)C`, the efficacy is -18% (inactive).

Turning to `Cc1oc(=O)oc1COC(=O)[C@@H]1N2C(=O)[C@@H](NC(=O)[C@H](N)c3ccccc3)[C@H]2SC1(C)C`, the efficacy was -26.8% (inactive).

With `Cc1cc2c(cc1CC(=O)c1sccc1S(=O)(=O)Nc1onc(C)c1Cl)OCO2`, the efficacy is -22.3% (inactive).

As to `COc1cc(CCN)cc(OC)c1OC`, the efficacy is 10.5% (inactive).

Regarding `CCOC(=O)c1ccc(O)c(O)c1`, the efficacy is -26.2% (inactive).

With `CCN[C@H]1CN(CCCOC)S(=O)(=O)c2sc(S(N)(=O)=O)cc21`, the efficacy was 16.3% (inactive).

`c1ccc(CN2CCNCC2)cc1`: the efficacy is -15.2% (inactive).

`CC(=O)O[C@]1(C(C)=O)CC[C@H]2[C@@H]3C[C@H](C)C4=CC(=O)CC[C@]4(C)[C@H]3CC[C@@]21C`: the efficacy is 38.2% (inactive).

For `CC1(C)S[C@@H]2[C@H](NC(=O)C(c3ccccc3)S(=O)(=O)O)C(=O)N2[C@H]1C(=O)O` (stereo partly drawn), the efficacy is 24.6% (inactive).

For the next assay the following is noted: Ebola virus entry assay, blue channel fluorescence.
Turning to `CN1[C@@H]2CC(OC(=O)[C@H](CO)c3ccccc3)C[C@H]1[C@@H]1O[C@@H]12` (stereo partly drawn), the outcome was inactive.

As for `Nc1c[n+](N2CCOCC2)no1`, the molecule was classed as inactive.

For `O=C(O)c1ccccc1OP(=O)(O)O`, the molecule was called inactive.

Regarding `Cc1nc2c([nH]1)c(=O)n(C)c(=O)n2Cc1ccco1`, the molecule was called inactive.

As for `CCOC(=O)c1ccc(N)cc1`, the call was inactive.

Turning to `Cc1cccc(C)c1NC(=O)CN(CC(=O)O)CC(=O)O`, the molecule was called inactive.

On to `CC(=O)O[C@@H]1CC2C3CCc4cc(OC(=O)c5ccccc5)ccc4C3CCC2(C)[C@H]1OC(C)=O` (stereo partly drawn), for which the result was inactive.

As for `CN(C)C(=O)COC(=O)Cc1ccc(OC(=O)c2ccc(N=C(N)N)cc2)cc1`, the molecule was called inactive.

On to `CN[C@@H]1[C@@H](O)[C@@H](O[C@@H]2[C@H](O)[C@H](O[C@H]3OC(CN)=CC[C@H]3N)[C@@H](N)C[C@H]2N)OCC1(C)O` (stereo partly drawn), for which the result was inactive.

Consider `Cc1cc(OI)c(C(C)C)cc1-c1cc(C(C)C)c(OI)cc1C`, for which the molecule was called inactive.

`COc1cccc(OC)c1C(=O)N[C@@H]1C(=O)N2[C@@H]1SC(C)(C)[C@@H]2C(=O)O`: the call was inactive.

For the molecule `O=C(O)CCCCC1CCSS1` (stereo not drawn), the molecule was called inactive.

As for `CC(=O)c1ccc(S(=O)(=O)NC(=O)NC2CCCCC2)cc1`, the call was inactive.

As to `NS(=O)(=O)c1ccc(NC(=O)CCC(=O)O)cc1`, the molecule was called inactive.

With `Cc1cc(C(C#N)c2ccc(Cl)cc2)c(Cl)cc1NC(=O)c1cc(I)cc(I)c1O` (stereo not drawn), the result was inactive.

On to `COc1ccc(C2C(=O)c3ccccc3C2=O)cc1`, for which the call was inactive.

With `COC(=O)c1ccc(NC(C)=O)cc1OC`, the call was inactive.

As for `O=C(C1CCCCC1)N1CC(=O)N2CCCc3ccccc3C2C1` (stereo not drawn), the molecule was classed as inactive.

For the molecule `CCN1CCC[C@H]1CNC(=O)c1c(O)c(Cl)cc(Cl)c1OC`, the molecule was classed as inactive.

As to `COc1ccc(C(=O)NCc2ccc(OCCN(C)C)cc2)cc1OC`, the molecule was called inactive.

`CC(=O)OC[C@H]1O[C@@H](OC(C)=O)[C@H](OC(C)=O)[C@@H]1OC(C)=O`: the outcome was inactive.

Regarding `CCOC(=O)c1ccc(O)cc1`, the outcome was inactive.

Turning to `Cn1c(=O)c2c(ncn2CCO)n(C)c1=O`, the outcome was inactive.

Consider `O=C(O)Cc1ccc(-c2ccccc2)cc1`, for which the outcome was inactive.

As for `COc1cc(C)nc(-n2nc(C)cc2OC)n1`, the molecule was classed as inactive.

With `CC(=O)N[C@@H](CCC(=O)O)C(=O)O`, the outcome was inactive.

For the molecule `Nc1ccc(S(N)(=O)=O)cc1`, the result was inactive.

As to `C[C@]12C=CC(=O)C=C1[C@@H](F)C[C@@H]1[C@@H]2[C@@H](O)C[C@@]2(C)[C@H]1CC[C@]2(O)C(=O)CO`, the molecule was classed as inactive.

As to `CC(=O)Oc1ccc(C)cc1`, the call was inactive.

On to `C=CCC1(C(C)CC)C(=O)NC(=O)NC1=O` (stereo not drawn), for which the call was inactive.

Turning to `CC(=O)OCC[N+](C)(C)C`, the molecule was classed as inactive.

Regarding `Cc1oc(=O)oc1COC(=O)[C@@H]1N2C(=O)[C@@H](NC(=O)[C@H](N)c3ccccc3)[C@H]2SC1(C)C`, the result was inactive.

Take `Cc1cc2c(cc1CC(=O)c1sccc1S(=O)(=O)Nc1onc(C)c1Cl)OCO2`: the molecule was classed as inactive.

In the case of `COc1cc(CCN)cc(OC)c1OC`, the molecule was called inactive.

As for `CCOC(=O)c1ccc(O)c(O)c1`, the molecule was classed as inactive.

On to `CCN[C@H]1CN(CCCOC)S(=O)(=O)c2sc(S(N)(=O)=O)cc21`, for which the call was inactive.

Take `c1ccc(CN2CCNCC2)cc1`: the molecule was classed as inactive.

Turning to `CC(=O)O[C@]1(C(C)=O)CC[C@H]2[C@@H]3C[C@H](C)C4=CC(=O)CC[C@]4(C)[C@H]3CC[C@@]21C`, the molecule was classed as inactive.

In the case of `CC1(C)S[C@@H]2[C@H](NC(=O)C(c3ccccc3)S(=O)(=O)O)C(=O)N2[C@H]1C(=O)O` (stereo partly drawn), the outcome was inactive.
